# Test results as given in the supplement of paper PMC10849652.
# Of roughly 7,900 targets only a part is listed; those with a hit were picked by preference. About 0.6% of all pairs of compound and target were hits. Unmarked numbers belong to inactive results.
# Columns and labels:
# Experiment in all cases: log2 fold change, soluble protein after heating vs DMSO (PISA); higher = thermal stabilisation; K562 cells, 10 uM, 30 min; active = over 0.2 and 3.5 SD of the protein, either way, in both replicates (recomputed)
# [1] = compound: C1COCCN1CCN2C3=CC=CC=C3N=C2NC(=O)C4=CC(=CC=C4)[N+](=O)[O-] [IRAK-1-4 Inhibitor I]
# Outline: (§1)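 Aliquots of K562 cells (2×10^6 cells/mL) treated with 10 μM compound for 30 min were heated for 3 min over 48°C-58°C. After pooling and extraction in PBS with 0.5% NP-40 at 4°C, soluble protein from a 21,000xg, 90 min spin was quantified by TMTpro 16plex LC-MS/MS with channel sums equalised. Thermal stability is expressed against control samples, from duplicates, as a log2 fold change.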
# [2] = compound: C=CC(=O)N1CCC[C@@H](n2nc(-c3ccc(Oc4ccccc4)cc3)c3c(N)ncnc32)C1 [ibrutinib]
# Outline: as §1
# [3] = compound: CC(=O)c1cnc2ccc(-c3cc(Cl)c(O)c(Cl)c3)nc2c1N[C@H]1CC[C@H](CN(C)C)CC1
# Outline: as §1
# [4] = compound: CC(C)(C)Cn1c(N)nc2ccc(-c3[nH]c(C(C)(C)C)nc3-c3ccc(F)cc3)nc21 [ralimetinib]
# Outline: as §1
# [5] = compound: CC(C)(O)CC(=O)NCCn1ccc2ncnc(Nc3ccc(Oc4cccc(C(F)(F)F)c4)c(Cl)c3)c21
# Outline: as §1
# [6] = compound: CC(C)C1=C2N=C(C=C(N2N=C1)NCC3=CC=CC=C3)NCCCCCCN
# Outline: as §1
# [7] = compound: CC(C)C[C@@H](C=O)NC(=O)[C@H](CC(C)C)NC(=O)[C@H](CC(C)C)NC(=O)OCc1ccccc1
# Outline: as §1
# [8] = compound: CC(C)N(C[C@H]1O[C@@H](n2cnc3c(N)ncnc32)[C@H](O)[C@@H]1O)[C@H]1C[C@@H](CCc2nc3cc(C(C)(C)C)ccc3[nH]2)C1 [pinometostat]
# Outline: as §1
# [9] = compound: CC1=C(C(CC(=O)N1)C2=CC=C(C=C2)C(F)(F)F)C(=O)NC3=C(C=C4C(=C3)C=NN4)F
# Outline: as §1
# [10] = compound: CC1=C(C2=C(C=C1)C(=O)C3=CC=CC=C3N2CCCN)C
# Outline: as §1
# UniProt Q93084, sequence (Q93084 whole entry, looked up): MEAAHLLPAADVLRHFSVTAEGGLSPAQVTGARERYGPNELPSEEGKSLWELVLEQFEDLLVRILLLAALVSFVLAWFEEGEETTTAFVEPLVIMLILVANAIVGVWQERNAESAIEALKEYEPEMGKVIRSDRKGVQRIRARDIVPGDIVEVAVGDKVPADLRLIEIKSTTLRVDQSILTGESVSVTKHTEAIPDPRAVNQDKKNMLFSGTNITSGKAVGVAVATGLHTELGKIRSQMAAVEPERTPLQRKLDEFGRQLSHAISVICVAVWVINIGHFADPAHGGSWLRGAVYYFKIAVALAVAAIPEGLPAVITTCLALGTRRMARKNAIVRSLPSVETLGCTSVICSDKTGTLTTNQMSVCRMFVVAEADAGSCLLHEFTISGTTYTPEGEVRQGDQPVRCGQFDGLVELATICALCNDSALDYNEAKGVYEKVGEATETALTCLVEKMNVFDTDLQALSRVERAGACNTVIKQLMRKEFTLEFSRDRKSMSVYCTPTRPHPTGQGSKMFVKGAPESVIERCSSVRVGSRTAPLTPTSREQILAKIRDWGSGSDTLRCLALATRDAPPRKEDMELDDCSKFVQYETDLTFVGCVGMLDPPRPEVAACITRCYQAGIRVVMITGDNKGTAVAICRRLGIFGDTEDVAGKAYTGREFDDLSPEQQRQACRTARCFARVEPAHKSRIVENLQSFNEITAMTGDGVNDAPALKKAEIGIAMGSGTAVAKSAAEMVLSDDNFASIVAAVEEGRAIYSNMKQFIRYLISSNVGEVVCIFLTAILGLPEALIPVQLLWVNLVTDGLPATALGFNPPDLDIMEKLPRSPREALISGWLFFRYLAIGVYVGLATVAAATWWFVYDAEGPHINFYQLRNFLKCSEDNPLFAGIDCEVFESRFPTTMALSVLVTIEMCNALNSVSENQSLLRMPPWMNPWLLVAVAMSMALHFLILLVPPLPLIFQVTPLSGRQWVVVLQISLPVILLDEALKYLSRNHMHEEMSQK
# UniProt Q9UBL3, sequence (Q9UBL3 whole entry, looked up): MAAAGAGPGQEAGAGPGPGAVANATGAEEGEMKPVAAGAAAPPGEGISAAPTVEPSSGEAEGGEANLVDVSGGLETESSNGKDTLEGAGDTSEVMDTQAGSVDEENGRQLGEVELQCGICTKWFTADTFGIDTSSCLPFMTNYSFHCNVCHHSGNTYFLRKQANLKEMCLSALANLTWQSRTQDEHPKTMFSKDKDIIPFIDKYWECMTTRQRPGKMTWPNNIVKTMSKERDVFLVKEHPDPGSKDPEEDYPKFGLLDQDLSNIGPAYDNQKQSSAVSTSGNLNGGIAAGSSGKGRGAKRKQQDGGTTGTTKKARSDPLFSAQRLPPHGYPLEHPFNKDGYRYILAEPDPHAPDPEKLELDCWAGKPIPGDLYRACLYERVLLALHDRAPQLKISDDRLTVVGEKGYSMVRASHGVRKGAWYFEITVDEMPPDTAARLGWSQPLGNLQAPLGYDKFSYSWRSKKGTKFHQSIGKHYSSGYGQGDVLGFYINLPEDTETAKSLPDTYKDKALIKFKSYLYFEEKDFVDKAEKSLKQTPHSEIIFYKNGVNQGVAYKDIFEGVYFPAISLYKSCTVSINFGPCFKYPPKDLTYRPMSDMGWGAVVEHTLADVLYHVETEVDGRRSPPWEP
# UniProt Q8WUW1, sequence (Q8WUW1 whole entry, looked up): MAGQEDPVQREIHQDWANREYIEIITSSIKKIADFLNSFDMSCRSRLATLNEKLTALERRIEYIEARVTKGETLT
# UniProt P56211, sequence (P56211 whole entry, looked up): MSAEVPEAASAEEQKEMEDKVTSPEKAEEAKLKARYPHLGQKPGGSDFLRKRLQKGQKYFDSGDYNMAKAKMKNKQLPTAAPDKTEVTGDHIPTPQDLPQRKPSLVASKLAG
# UniProt Q13685, sequence (Q13685 whole entry, looked up): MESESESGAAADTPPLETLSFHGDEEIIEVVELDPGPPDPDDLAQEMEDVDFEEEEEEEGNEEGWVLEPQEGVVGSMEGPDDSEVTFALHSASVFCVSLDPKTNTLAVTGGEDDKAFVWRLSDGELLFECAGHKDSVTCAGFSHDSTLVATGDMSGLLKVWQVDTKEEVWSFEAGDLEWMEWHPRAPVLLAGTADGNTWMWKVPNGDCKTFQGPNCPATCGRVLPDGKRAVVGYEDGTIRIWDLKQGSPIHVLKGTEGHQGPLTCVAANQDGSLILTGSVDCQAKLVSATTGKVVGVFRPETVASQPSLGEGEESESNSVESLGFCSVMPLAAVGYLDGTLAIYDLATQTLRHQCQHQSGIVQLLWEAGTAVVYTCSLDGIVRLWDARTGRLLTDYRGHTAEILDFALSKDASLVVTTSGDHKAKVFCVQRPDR
# UniProt Q99798, sequence (Q99798 whole entry, looked up): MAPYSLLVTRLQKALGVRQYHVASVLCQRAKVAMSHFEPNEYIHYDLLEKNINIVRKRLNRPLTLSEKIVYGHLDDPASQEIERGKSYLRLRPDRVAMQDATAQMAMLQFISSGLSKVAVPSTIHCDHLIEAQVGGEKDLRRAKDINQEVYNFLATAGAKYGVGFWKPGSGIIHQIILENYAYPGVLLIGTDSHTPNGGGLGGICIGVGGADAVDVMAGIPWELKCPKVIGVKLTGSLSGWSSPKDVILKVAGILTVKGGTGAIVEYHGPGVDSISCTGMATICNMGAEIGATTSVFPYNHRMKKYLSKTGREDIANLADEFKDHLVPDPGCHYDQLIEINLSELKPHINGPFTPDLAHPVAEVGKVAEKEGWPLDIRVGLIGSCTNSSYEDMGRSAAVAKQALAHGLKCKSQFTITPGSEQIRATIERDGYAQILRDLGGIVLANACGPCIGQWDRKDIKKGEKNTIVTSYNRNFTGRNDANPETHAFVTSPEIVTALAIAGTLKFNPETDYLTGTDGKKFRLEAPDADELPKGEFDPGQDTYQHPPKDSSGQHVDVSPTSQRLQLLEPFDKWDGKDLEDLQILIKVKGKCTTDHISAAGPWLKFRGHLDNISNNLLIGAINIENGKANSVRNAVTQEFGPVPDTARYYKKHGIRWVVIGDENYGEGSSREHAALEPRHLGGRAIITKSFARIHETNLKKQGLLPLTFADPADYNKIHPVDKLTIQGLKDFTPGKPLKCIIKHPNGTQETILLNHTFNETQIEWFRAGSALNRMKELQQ
# UniProt Q9UQB8, sequence (Q9UQB8 whole entry, looked up): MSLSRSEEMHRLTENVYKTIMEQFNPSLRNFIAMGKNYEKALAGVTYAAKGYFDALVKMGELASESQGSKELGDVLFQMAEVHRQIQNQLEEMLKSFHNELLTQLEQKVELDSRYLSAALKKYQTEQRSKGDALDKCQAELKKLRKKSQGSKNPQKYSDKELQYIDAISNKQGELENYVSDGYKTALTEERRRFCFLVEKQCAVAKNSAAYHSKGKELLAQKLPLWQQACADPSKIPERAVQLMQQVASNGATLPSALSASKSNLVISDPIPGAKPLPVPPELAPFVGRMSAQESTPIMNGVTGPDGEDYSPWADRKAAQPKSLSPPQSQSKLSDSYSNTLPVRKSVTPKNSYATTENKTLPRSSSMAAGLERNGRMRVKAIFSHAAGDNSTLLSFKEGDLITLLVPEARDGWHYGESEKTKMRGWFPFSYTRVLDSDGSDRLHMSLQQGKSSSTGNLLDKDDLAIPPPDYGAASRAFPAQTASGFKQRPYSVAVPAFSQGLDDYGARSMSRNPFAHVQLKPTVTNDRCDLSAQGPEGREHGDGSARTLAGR
# UniProt P35612, sequence (P35612 whole entry, looked up): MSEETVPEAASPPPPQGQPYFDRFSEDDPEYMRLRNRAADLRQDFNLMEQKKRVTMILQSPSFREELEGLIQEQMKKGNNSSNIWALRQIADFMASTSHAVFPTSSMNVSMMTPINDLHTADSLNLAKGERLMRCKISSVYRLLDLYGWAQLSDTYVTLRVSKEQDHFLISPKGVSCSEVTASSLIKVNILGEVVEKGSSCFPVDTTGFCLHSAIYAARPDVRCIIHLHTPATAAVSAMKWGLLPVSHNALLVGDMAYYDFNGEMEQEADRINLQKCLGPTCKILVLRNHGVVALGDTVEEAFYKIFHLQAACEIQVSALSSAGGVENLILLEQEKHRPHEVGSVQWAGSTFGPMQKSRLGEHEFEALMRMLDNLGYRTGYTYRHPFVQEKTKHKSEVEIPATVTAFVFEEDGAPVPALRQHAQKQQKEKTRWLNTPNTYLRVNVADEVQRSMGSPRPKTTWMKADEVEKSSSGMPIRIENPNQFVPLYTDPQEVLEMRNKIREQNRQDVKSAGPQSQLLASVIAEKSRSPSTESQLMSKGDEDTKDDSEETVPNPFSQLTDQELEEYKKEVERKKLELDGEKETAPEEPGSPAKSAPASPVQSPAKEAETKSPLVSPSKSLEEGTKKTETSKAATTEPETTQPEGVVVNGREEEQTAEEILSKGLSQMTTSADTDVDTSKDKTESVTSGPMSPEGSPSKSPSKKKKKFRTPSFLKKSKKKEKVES
# UniProt Q16864, sequence (Q16864 whole entry, looked up): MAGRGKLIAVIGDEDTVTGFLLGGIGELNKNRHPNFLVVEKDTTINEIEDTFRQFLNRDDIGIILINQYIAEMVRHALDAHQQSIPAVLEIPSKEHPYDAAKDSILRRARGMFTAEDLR
# UniProt Q9NWB6, sequence (Q9NWB6 whole entry, looked up): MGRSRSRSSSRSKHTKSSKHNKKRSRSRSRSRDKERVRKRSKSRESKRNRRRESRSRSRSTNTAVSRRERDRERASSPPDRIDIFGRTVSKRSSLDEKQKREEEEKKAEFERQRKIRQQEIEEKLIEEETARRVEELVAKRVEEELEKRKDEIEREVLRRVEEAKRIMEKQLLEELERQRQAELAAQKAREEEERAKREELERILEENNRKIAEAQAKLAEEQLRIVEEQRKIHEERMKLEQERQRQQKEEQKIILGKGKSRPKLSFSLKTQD
# UniProt P56385, sequence (P56385 whole entry, looked up): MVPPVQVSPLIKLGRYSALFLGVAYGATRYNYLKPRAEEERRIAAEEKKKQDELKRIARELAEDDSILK
# UniProt Q9Y3D8, sequence (Q9Y3D8 whole entry, looked up): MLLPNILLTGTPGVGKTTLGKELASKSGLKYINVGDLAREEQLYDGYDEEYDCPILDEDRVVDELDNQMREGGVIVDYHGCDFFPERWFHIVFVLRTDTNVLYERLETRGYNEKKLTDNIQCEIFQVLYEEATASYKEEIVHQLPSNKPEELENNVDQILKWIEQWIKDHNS
Target,log2 fold change [1],log2 fold change [2],log2 fold change [3],log2 fold change [4],log2 fold change [5],log2 fold change [6],log2 fold change [7],log2 fold change [8],log2 fold change [9],log2 fold change [10]
ATP2A3 isoform 2 (UniProt Q93084),0.038,-0.013,0.001,-0.023,0.018,-0.295 (active),-0.044,0.005,0.012,-0.009
AFG1L (UniProt Q8WV93),0.014,-0.016,-0.135,-0.134,-0.091,-0.385 (active),0.146,0.023,0.057,-0.056
ADH5 (UniProt P11766),0.038,0.011,0.014,-0.097,-0.02,0.05,-0.041,-0.05,0.01,0.019
AK6 (UniProt Q9Y3D8),-0.051,-0.014,-0.132,0.067,-0.175,-0.309,0.039,0.078,0.061,0.138
ACO2 (UniProt Q99798),0.023,0.025,-0.016,-0.019,-0.068,-0.058,-0.022,-0.033,-0.049,0.076
BAIAP2 (UniProt Q9UQB8),-0.016,-0.032,-0.265 (active),-0.034,-0.033,-0.056,0.062,0,0.001,0.041
ABCB6 (UniProt Q9NP58),-0.018,0.003,0.021,0.051,-0.073,-0.489 (active),-0.007,0.037,-0.058,0.065
ACADM isoform 2 (UniProt P11310),0.028,0.034,-0.013,-0.068,-0.043,0.051,-0.001,-0.085,-0.006,0
ARMC8 (UniProt Q8IUR7),-0.025,-0.017,0.036,0.084,-0.011,-0.01,-0.093,-0.021,-0.025,-0.07
ATP11A (UniProt P98196),-0.003,0.007,0.018,0,-0.026,0.073,0.052,0.004,0.05,0.036
ATP5ME (UniProt P56385),-0.003,-0.002,-0.019,-0.04,-0.044,0.031,0.011,-0.036,0.011,0.039
ARPP19 (UniProt P56211),0.052,-0.009,0,0.048,-0.051,0.048,-0.071,-0.157,0.069,-0.074
ATP6AP1 (UniProt Q15904),-0.02,0,-0.035,0.01,0.035,-0.091,0.02,0.101,0.047,-0.024
ARL1 (UniProt P40616),0.007,-0.031,-0.06,0.029,-0.09,0.044,-0.049,-0.039,-0.065,0.066
ASH2L (UniProt Q9UBL3),-0.022,-0.048,-0.046,0.004,-0.018,0.016,-0.004,-0.013,-0.013,-0.044
BAP1 (UniProt Q92560),-0.038,-0.056,-0.125,0.06,-0.014,-0.217,0.048,0.163,-0.116,-0.17

Target,log2 fold change [1],log2 fold change [2],log2 fold change [3],log2 fold change [4],log2 fold change [5],log2 fold change [6],log2 fold change [7],log2 fold change [8],log2 fold change [9],log2 fold change [10]
ARGLU1 (UniProt Q9NWB6),-0.289,-0.019,-0.633 (active),-0.029,0.15,0.023,-0.001,0.127,-0.019,0.134
ADD2 (UniProt P35612),0.04,0.009,-0.172,-0.021,-0.004,0.042,-0.024,-0.015,0.01,0.029
AGRN (UniProt O00468),-0.205,0.09,-0.025,0.125,-0.022,0.156,-0.066,-0.005,0.078,0.014
AARSD1 isoform 3 (UniProt Q9BTE6),0.002,-0.074,0.029,-0.038,-0.017,-0.177,0.069,-0.01,-0.027,-0.126
BRK1 isoform 2 (UniProt Q8WUW1),-0.026,-0.004,-0.045,-0.037,-0.018,0.058,-0.053,-0.157,0.064,0.145
AUH (UniProt Q13825),-0.237,0.031,0.036,-0.003,,0.084,0.026,0.28,,0.032
AAMP (UniProt Q13685),0.007,0.023,0.064,0.031,0.04,-0.051,-0.02,0.007,0,0.225 (active)
ANK2 (UniProt Q01484),-0.069,-0.024,-0.058,-0.029,,-0.178,0.08,0.062,0.071,0.423 (active)
AP2M1 (UniProt C9JTK4),0.056,-0.044,0.049,,0.005,,,0.03,0.085,0.001
ADAMTS5 (UniProt Q9UNA0),0.064,0.127,0.036,0.141,,0.088,-0.009,-0.03,-0.015,0.025
ADRM1 (UniProt Q16186),-0.096,-0.111,0.033,0.065,-0.077,-0.005,-0.064,0.015,-0.022,0.04
AKT1 (UniProt P31749),-0.014,-0.244,0.03,-0.023,0.01,-0.141,0.07,-0.051,-0.161,-0.038
ACOX3 (UniProt O15254),0.095,0.035,-0.177,,0.061,0.022,,-0.021,-0.081,-0.051
BRD3 (UniProt Q15059),0.163,0.037,-0.032,-0.136,,0.152,-0.065,0.143,0.026,0.162
ATP6V1F isoform 2 (UniProt Q16864),0.053,-0.003,-0.189,-0.054,-0.132,-0.024,-0.059,-0.009,0.039,0.253
